Measured values published in PubChem BioAssay AID743025 (Vanderbilt Specialized Chemistry Center, 2013).
Values without a mark were called inactive. Calls of active or inactive are those of the source.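 Rule for the calls: active = IC50 below 10 µM at human M5 in a calcium flux test, acting as a negative modulator; inactive = the rest.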

molecular target: Muscarinic acetylcholine receptor M5 (Homo sapiens) (UniProt P08912); assay: M5 muscarinic receptor negative allosteric modulators, cell-based, single concentration, human M5 (AID 743025); conditions: CHO-K1 hM5, ACh EC80 calcium flux, Fluo-4; at 10 µM; stronger effect = lower value
Sequence (P08912 whole entry, looked up): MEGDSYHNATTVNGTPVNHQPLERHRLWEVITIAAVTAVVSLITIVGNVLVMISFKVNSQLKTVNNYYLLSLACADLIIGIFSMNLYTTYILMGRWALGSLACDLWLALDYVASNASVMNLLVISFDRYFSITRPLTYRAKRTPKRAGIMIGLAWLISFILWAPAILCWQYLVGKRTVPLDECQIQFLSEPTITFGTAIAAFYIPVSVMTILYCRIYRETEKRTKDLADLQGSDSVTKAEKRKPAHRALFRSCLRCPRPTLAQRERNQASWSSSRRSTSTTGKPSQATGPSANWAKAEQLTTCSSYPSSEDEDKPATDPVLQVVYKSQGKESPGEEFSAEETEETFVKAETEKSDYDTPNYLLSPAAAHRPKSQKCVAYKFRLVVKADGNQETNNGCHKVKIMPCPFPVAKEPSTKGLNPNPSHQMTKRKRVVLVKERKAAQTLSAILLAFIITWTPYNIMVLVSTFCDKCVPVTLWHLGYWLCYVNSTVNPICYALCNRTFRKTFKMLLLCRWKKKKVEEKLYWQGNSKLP

Row | Compound | activity remaining
1 | O=C(Nc1ccc(F)cc1F)N1CCN2C(=O)c3ccccc3C12c1ccc(Cl)cc1 (configuration not stated) | 77.2%
2 | O=C(c1ccc2c(c1)CCO2)N1CCN2C(=O)c3ccccc3C12c1ccc(Cl)cc1 (configuration not stated) | 71.1%
3 | O=C(c1ccccn1)N1CCN2C(=O)c3ccccc3C12c1ccc(Cl)cc1 (configuration not stated) | 88.9%
4 | O=C(c1cccc(C(F)(F)F)c1)N1CCN2C(=O)c3ncccc3C12c1ccccc1 (configuration not stated) | 76.6%
5 | O=C(c1cc(F)cc(F)c1)N1CCN2C(=O)c3ccccc3C12c1ccc(F)cc1 (configuration not stated) | 69.3%
6 | COc1ccc(C23NCCN2C(=O)c2ccccc23)cc1 (configuration not stated) | 72.7%
7 | CN(C)c1ccc(C(=O)N2CCN3C(=O)c4ccccc4C23c2ccc(Cl)cc2)cc1 (configuration not stated) | 82.9%
8 | O=C(c1ccccc1)N1CCCN2C(=O)c3ccccc3C12c1ccc(Cl)cc1 (configuration not stated) | 82.5%
9 | O=C(c1ccc(SC(F)(F)F)cc1)N1CCN2C(=O)c3ncccc3C12c1ccccc1 (configuration not stated) | 62.1%
10 | O=C(c1ccc(SC(F)(F)F)cc1)N1CCN2C(=O)c3ccccc3C12c1ccc(Cl)cc1 (configuration not stated) | 4.43% (active)
11 | COc1ccc(C23c4ccccc4C(=O)N2CCN3C(=O)c2ccccc2C)cc1 (configuration not stated) | 49.9% (active)
12 | O=C(c1cccnc1)N1CCN2C(=O)c3ccccc3C12c1ccc(Cl)cc1 (configuration not stated) | 82.6%
13 | O=C(c1cccc(C(F)(F)F)c1)N1CCN2C(=O)c3ccccc3C12c1ccc(Cl)cc1 (configuration not stated) | 1.89% (active)
14 | O=C1c2ccccc2C2(c3ccc(F)cc3)NCCN12 (configuration not stated) | 77.6%
15 | O=C(c1ccc(F)cc1)N1CCN2C(=O)c3ccccc3C12c1ccc(F)cc1 (configuration not stated) | 69.7%
16 | O=C(c1ccc(OC(F)(F)F)cc1)N1CCN2C(=O)c3ncccc3C12c1ccccc1 (configuration not stated) | 73.1%
17 | O=C(Nc1cccc(C(F)(F)F)c1)N1CCN2C(=O)c3ccccc3C12c1ccccc1 (configuration not stated) | 76.4%
18 | C=CCN1C[C@H](C)N2C(=O)c3ccccc3[C@@]12c1ccc(Cl)cc1 | 64.3%
19 | O=C1c2ccccc2C2(c3ccccc3)Nc3ccccc3N12 (configuration not stated) | 81.8%

Row | Compound | activity remaining
20 | COc1cccc(C(=O)N2CCN3C(=O)c4ccccc4C23c2ccc(Cl)cc2)c1 (configuration not stated) | 17.5% (active)
21 | CC(C)(C)C(=O)N1CCN2C(=O)c3ccccc3C21c1ccccc1 (configuration not stated) | 83.6%
22 | Cc1ccc(C(=O)N2CCN3C(=O)c4ncccc4C23c2ccccc2)cc1 (configuration not stated) | 63.1%
23 | C[C@H]1CN(Cc2ccccc2)[C@]2(c3ccc(Cl)cc3)c3ccccc3C(=O)N12 | 73.1%
24 | COc1ccc(C23c4ccccc4C(=O)N2CCN3C(=O)c2cccc(C(F)(F)F)c2)cc1 (configuration not stated) | 47.9% (active)
25 | O=C(c1ccc(C(F)(F)F)cc1)N1CCN2C(=O)c3ccccc3C12c1ccc(Cl)cc1 (configuration not stated) | 2.04% (active)
26 | Cc1cccc(C(=O)N2CCN3C(=O)c4ncccc4C23c2ccccc2)c1 (configuration not stated) | 68.9%
27 | Cc1ccc(C(=O)N2CCCN3C(=O)c4ccccc4C23c2ccc(Cl)cc2)cc1 (configuration not stated) | 74.8%
28 | O=C(c1ccc(Br)cc1)c1ccccc1C(=O)N1CCCN(C(=O)c2ccccc2)CC1 | 78.1%
29 | CS(=O)(=O)c1ccc(C23c4ccccc4C(=O)N2CCN3C(=O)c2ccc(F)c(F)c2)cc1 (configuration not stated) | 77.3%
30 | CSc1ccc(C(=O)N2CCN3C(=O)c4ccccc4C23c2ccccc2)cc1 (configuration not stated) | 58%
31 | COc1ccccc1NC(=O)N1CCN2C(=O)c3ccccc3C12c1ccccc1 (configuration not stated) | 86.6%
32 | O=C(c1ccc(F)c(F)c1)N1CCN2C(=O)c3ccccc3C12c1ccc(O)cc1 (configuration not stated) | 65.9%
33 | O=C(c1ccc(F)cc1)N1CCCC1c1ccccc1 (configuration not stated) | 87%
34 | O=C1CCC2(c3ccccc3)Nc3ccccc3N12 (configuration not stated) | 81.8%
35 | O=C(c1ccc(C(F)(F)F)cc1)N1CCN2C(=O)c3ncccc3C12c1ccccc1 (configuration not stated) | 72.2%
36 | Clc1ccc(C2(c3ccccc3)CCCN2)cc1 (configuration not stated) | 68.9%
37 | O=C(c1ccc(Cl)c(Cl)c1)N1CCN2C(=O)c3ccccc3C12c1ccccc1 (configuration not stated) | 30.5% (active)
